Test results from PubChem BioAssay AID1159580 (chemical genetic matrix, 2015).
Among all 5,500 compounds or so, about 2,000 (36%) were called active. Roughly 18% stayed inconclusive and do not appear here. The list shows a part of the results. Values without a mark were called inactive. No stated cut-off is given here; in the data, active means normalized growth mostly below about 0.91 (no sharp cut-off); inconclusive means no clear call, values can overlap the other calls; inactive means mostly above about 0.92.

Test: chemical genetic growth profiling, strain panel (AID 1159580);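 further: tested at 20 µM; growth read once vehicle control cultures reached saturation at 30 °C; 1 = growth at the plate median or of vehicle wells; lower values mean less growth of the strain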
Details: growth OD
[1] = S. cerevisiae deletion strains, locus YDR150W, strain NUM1, hits give low values
[2] = S. cerevisiae deletion strains, locus YMR263W, strain SAP30, hits give low values
[3] = S. cerevisiae deletion strains, locus YMR307W, strain GAS1, hits give low values
[4] = S. cerevisiae deletion strains, locus YNL322C, strain KRE1, hits give low values
[5] = S. cerevisiae deletion strains, locus YPL055C, strain LGE1, hits give low values
[6] = S. cerevisiae deletion strains, locus YAL013W, strain DEP1, hits give low values
[7] = S. cerevisiae deletion strains, locus YBR229C, strain ROT2, hits give low values
[8] = S. cerevisiae deletion strains, locus YDL101C, strain DUN1, hits give low values
[9] = S. cerevisiae deletion strains, locus YEL061C, strain CIN8, hits give low values
[10] = S. cerevisiae deletion strains, locus YGR078C, strain PAC10, hits give low values
[11] = S. cerevisiae deletion strains, locus YHR030C, strain SLT2, hits give low values
[12] = S. cerevisiae deletion strains, locus YHR087W, strain rtc3, hits give low values
[13] = S. cerevisiae deletion strains, locus YJR043C, strain POL32, hits give low values
[14] = S. cerevisiae deletion strains, locus YJR075W, strain HOC1, hits give low values
[15] = S. cerevisiae deletion strains, locus YLR039C, strain RIC1, hits give low values
[16] = S. cerevisiae deletion strains, locus YLR058C, strain SHM2 (second series), hits give low values
[17] = S. cerevisiae deletion strains, locus YLR085C, strain ARP6, hits give low values
[18] = S. cerevisiae deletion strains, locus YLR262C, strain YPT6, hits give low values
[19] = S. cerevisiae deletion strains, locus YML094W, strain GIM5, hits give low values
[20] = S. cerevisiae deletion strains, locus YMR219W, strain ESC1, hits give low values
[21] = S. cerevisiae deletion strains, locus YNL153C, strain GIM3, hits give low values
[22] = S. cerevisiae deletion strains, locus YNL298W, strain CLA4 (second series), hits give low values
[23] = S. cerevisiae deletion strains, locus YNR030W, strain Alg12, hits give low values
[24] = S. cerevisiae deletion strains, locus YPL241C, strain CIN2, hits give low values
[25] = S. cerevisiae deletion strains, locus YPR135W, strain CTF4, hits give low values
[26] = S. cerevisiae strains, strain wild type, hits give low values

Question: For `C#CCN(C)CCCOc1ccc(Cl)cc1Cl`, which normalized growth (S. cerevisiae deletion strains, locus YAL040C, strain CLN3, hits give low values) is on record?
Answer: 1.01

Question: And the normalized growth (S. cerevisiae deletion strains, locus YCL061C, strain MRC1 (second series), hits give low values)?
Answer: 0.989

Question: What about the normalized growth [1] of the same compound?
Answer: 0.974

Question: And the normalized growth (S. cerevisiae deletion strains, locus YDR363W, strain ESC2, hits give low values)?
Answer: 0.991

Question: What about the normalized growth (S. cerevisiae deletion strains, locus YER002W, strain NOP16, hits give low values) of the same compound?
Answer: 0.993

Question: What about the normalized growth [2] of the same compound?
Answer: 1

Question: And the normalized growth [3]?
Answer: 0.989

Question: And the normalized growth (S. cerevisiae deletion strains, locus YNL175C, strain NOP13, hits give low values)?
Answer: 1

Question: And the normalized growth (S. cerevisiae deletion strains, locus YNL197C, strain WHI3, hits give low values)?
Answer: 1

Question: And the normalized growth (S. cerevisiae deletion strains, locus YNL224C, strain SQS1, hits give low values)?
Answer: 1.01

Question: And the normalized growth [4]?
Answer: 0.993

Question: What about the normalized growth (S. cerevisiae deletion strains, locus YOR083W, strain WHI5 (second series), hits give low values) of the same compound?
Answer: 0.896

Question: And the normalized growth [5]?
Answer: 0.961

Question: What does the source list for `COC(=O)COc1ccc(C(C)=O)cc1`?
Answer: normalized growth [6]: 1.01; normalized growth [7]: 0.988; normalized growth [8]: 0.96; normalized growth [1]: 0.977; normalized growth [9]: 1.01; normalized growth [10]: 1; normalized growth (S. cerevisiae deletion strains, locus YGR229C, strain SMI1, hits give low values): 0.992; normalized growth [11]: 1.02; normalized growth [12]: 1; normalized growth [13]: 1.01; normalized growth [14]: 0.984; normalized growth [15]: 0.974; normalized growth [16]: 1; normalized growth [17]: 1.01; normalized growth [18]: 0.975; normalized growth [19]: 0.952; normalized growth [20]: 1.01; normalized growth [2]: 1; normalized growth [21]: 1; normalized growth [22]: 0.977; normalized growth [4]: 0.991; normalized growth [23]: 0.98; normalized growth (S. cerevisiae deletion strains, locus YOL006C, strain TOP1, hits give low values): 0.999; normalized growth [5]: 0.992; normalized growth [24]: 1.07; normalized growth [25]: 0.935; normalized growth [26]: 0.99

Question: For `O=C(O)CCOc1ccc(Cl)cc1`, which normalized growth [6] is on record?
Answer: 0.956

Question: And the normalized growth [7]?
Answer: 0.795 (active)

Question: And the normalized growth (S. cerevisiae deletion strains, locus YCL061C, strain MRC1, hits give low values)?
Answer: 0.825 (active)

Question: And the normalized growth [8]?
Answer: 0.901

Question: And the normalized growth (S. cerevisiae deletion strains, locus YDL134C, strain PPH21, hits give low values)?
Answer: 1

Question: What about the normalized growth [9] of the same compound?
Answer: 0.999

Question: And the normalized growth [10]?
Answer: 0.753 (active)

Question: And the normalized growth [11]?
Answer: 1.01

Question: What about the normalized growth [12] of the same compound?
Answer: 0.729 (active)

Question: What about the normalized growth (S. cerevisiae deletion strains, locus YJL187C, strain SWE1, hits give low values) of the same compound?
Answer: 0.837 (active)

Question: And the normalized growth [13]?
Answer: 0.913 (active)

Question: What about the normalized growth [14] of the same compound?
Answer: 0.64 (active)

Question: What about the normalized growth (S. cerevisiae deletion strains, locus YKL190W, strain CNB1, hits give low values) of the same compound?
Answer: 1

Question: And the normalized growth [15]?
Answer: 0.979

Question: And the normalized growth [16]?
Answer: 0.904 (active)

Question: What about the normalized growth [17] of the same compound?
Answer: 1

Question: And the normalized growth [18]?
Answer: 0.993

Question: What about the normalized growth [19] of the same compound?
Answer: 1.01

Question: What about the normalized growth [20] of the same compound?
Answer: 0.838 (active)

Question: What about the normalized growth [2] of the same compound?
Answer: 0.859 (active)

Question: What about the normalized growth [3] of the same compound?
Answer: 0.895

Question: And the normalized growth [21]?
Answer: 0.793 (active)

Question: And the normalized growth [22]?
Answer: 1.03

Question: What about the normalized growth [4] of the same compound?
Answer: 0.9 (active)

Question: What about the normalized growth [23] of the same compound?
Answer: 1

Question: And the normalized growth [5]?
Answer: 0.763 (active)

Question: And the normalized growth [24]?
Answer: 0.954

Question: What about the normalized growth [25] of the same compound?
Answer: 1.11

Question: What about the normalized growth [26] of the same compound?
Answer: 1.01
